Reference: PubChem BioAssay AID868 (SRMLSC, 2007)
Out of some 190,000 compounds screened, about 3,500 (1.8%) were called active.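 The calls were made as follows: active = inhibition above a set limit, 3 SD over mean compound inhibition (cut at about 8.4% in these data); inactive = the rest.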 For the sample, actives were picked, then their nearest neighbours and some compounds at random.

test: inhibitors of the yeast RAM network, primary screen, dse1pr::URA3 reporter, 5-FOA selection (AID 868);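 also: 0% = DMSO-only wells with no growth and 100% = 10 µM 1-NA-PP1 full growth; inhibition rescues growth on 5-FOA so higher OD means more RAM inhibition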; details: S. cerevisiae dse1pr::URA3 reporter, 5-FOA growth OD615, 2 d; at 50 µM; hits give high values; analog-sensitive cbk1-as2 kinase mutant strain

Row | Structure (SMILES) | inhibition
1 | CCOC(=O)c1c(NC(=O)CNC2CCCc3ccccc32)sc(C(N)=O)c1C (stereo not given) | 3.87% (inactive)
2 | CCOC(=O)c1cnc(-n2nc(C)cc2C)nc1NNc1cc(C)nc(-c2ccccc2)n1 | 9.84% (active)
3 | Cn1c(N)c(C(=O)COC(=O)c2ccccc2NCc2ccco2)c(=O)n(C)c1=O | 1.05% (inactive)
4 | COc1ccc(CN(Cc2ccco2)S(=O)(=O)c2ccc(S(=O)(=O)N3CCCC3)cc2)cc1 | 9.77% (active)
5 | Cc1ccc(-c2noc(CSc3nnc(-c4ccccc4)n3C)n2)cc1 | 2.09% (inactive)
6 | COC(=O)N/N=C/c1ccc(-c2ccc(Cl)c(Cl)c2)o1 | 1.74% (inactive)
7 | COCCN(CC(=O)Nc1ccccc1C)S(=O)(=O)c1ccc(S(=O)(=O)N2CCCC2)cc1 | 9.62% (active)
8 | CC(=O)NC1C(OCc2ccccc2)OC(COC(C)=O)C(OC(C)=O)C1OC(C)=O (stereo not given) | 1.66% (inactive)
9 | CNS(=O)(=O)c1ccc(NC(=O)C2CC(=O)N(c3ccc(Cl)cc3)C2)cc1 (stereo not given) | 4.28% (inactive)
10 | Cn1c(-c2ccc(F)cc2)cnc1SCC(=O)NCc1ccco1 | 1.92% (inactive)
11 | O=C(COC(=O)/C=C/c1nc2ccccc2s1)Nc1ccccc1Oc1ccccc1 | 14.3% (active)
12 | CCOCC(=O)Nc1sc2c(c1C(=O)OCC)CCCC2 | 2.1% (inactive)
13 | Cc1ccc(S(=O)(=O)NC(C)C(=O)Nc2ccccc2C(=O)N2CCCC2)cc1 (stereo not given) | 0.67% (inactive)
14 | CC1CCN(S(=O)(=O)c2ccc(S(=O)(=O)NCc3cccnc3)cc2)CC1 | 0.4% (inactive)
15 | Cc1ccccc1C(=O)Nc1ccc(N2CCCCCC2)cc1 | 1.43% (inactive)
16 | N/C(=N\OC(=O)CCCC(=O)O)c1ncc(C(F)(F)F)cc1Cl | 1.61% (inactive)
17 | O=C1OC(OC(=O)c2ccccc2Br)C(N2CCOCC2)=C1Cl (stereo not given) | 1.63% (inactive)
18 | C=CCn1c(CCc2ccc(OC(C)C)cc2)n[nH]c1=S | -0.6% (inactive)
19 | COc1ccc(NC(=O)COC(=O)CNC(=O)C2CCCCC2)cc1 | 0.13% (inactive)
20 | O=C(CC1C(=O)NCCN1Cc1ccc(-c2ccccc2)cc1)NCc1ccncc1 (stereo not given) | -0.27% (inactive)
21 | O=C(NN=C1CCC(=NNC(=O)c2cccnc2)CC1)c1cccnc1 | 1.46% (inactive)
22 | C=CCOC(=O)C1=C[C@@H](c2ccccc2)C[C@@H](OCc2ccc(CO)cc2)O1 | 1.5% (inactive)
23 | N#C/C(=C1\CCCN1)c1nc(-c2ccccc2)cs1 | 3.76% (inactive)
24 | Nc1nc(-c2sc3nc4c(cc3c2N)CCCC4)nc(N2CCOCC2)n1 | 5.88% (inactive)

Row | Structure (SMILES) | inhibition
25 | O=C(CSc1nc(-c2ccco2)cc(C(F)(F)F)n1)NCc1cccs1 | 5.13% (inactive)
26 | COc1ccc(Cl)cc1NC(=O)CNc1ccccc1F | -1.15% (inactive)
27 | CCOc1cc(NC(=O)c2ccccn2)c(OCC)cc1NC(=O)c1ccc(OC)cc1 | 10.6% (active)
28 | C/C(CCC(=O)OC[C@H]1O[C@H](C#Cc2ccccc2)C=C[C@@H]1Oc1ccc(C)cc1)=N\OC[C@@H](O)[C@H]1O[C@@H]2OC(C)(C)O[C@@H]2[C@H]1O | 11.1% (active)
29 | N#C/C(=C\C1=C(N2CCOCC2)C(=C\c2ccccc2)/CC1)C(=O)Nc1ccccc1F | 11.8% (active)
30 | COc1cc(/C=C(\C#N)C(=O)Nc2ccc3ccccc3c2)c([N+](=O)[O-])cc1OC | -0.51% (inactive)
31 | COc1ccc(NC(=O)Cn2c(=O)n(Cc3ccco3)c(=O)c3ccccc32)cc1 | 2.68% (inactive)
32 | CCOc1ccc(-n2c(O)c(/C=N/Nc3nc(C)cc(C)n3)c3ccccc3c2=O)cc1 | 3.13% (inactive)
33 | CCOC(=O)c1c(NC(=O)c2ccc(Br)o2)sc2c1CCCC2 | 3.28% (inactive)
34 | O=C(COc1cccc2ccccc12)Nc1cc(S(=O)(=O)N2CCOCC2)ccc1N1CCOCC1 | 3.39% (inactive)
35 | COc1ccc2cc(CCl)c(Cl)nc2c1 | 0.27% (inactive)
36 | COc1ccc(C(=O)Nc2ccc(S(=O)(=O)NC(C)C)cc2)cc1 | 1.59% (inactive)
37 | CCNC(=O)CSc1nc(-c2ccccc2)cs1 | 0.79% (inactive)
38 | CS(=O)(=O)N1CCc2cc(C(=O)Nc3ccccc3)ccc21 | 3.82% (inactive)
39 | O=C(Cc1cccs1)N/N=C/c1ccc(OCc2ccccc2)cc1 | 10.5% (active)
40 | COc1ccc(NC(=O)CN(C)S(=O)(=O)c2ccccc2)cc1OC | 0.34% (inactive)
41 | O=C1c2ccccc2C(=O)N1CCC(O)C[N+](=O)[O-] (stereo not given) | 1.77% (inactive)
42 | COCCNC(=O)C(OC(=O)c1cccs1)c1ccc(F)cc1 (stereo not given) | 0.51% (inactive)
43 | CCOc1ncccc1C(=O)OCC(=O)NC1CC1 | -0.99% (inactive)
44 | C=CCN(CC=C)C(=O)COC(=O)c1n[nH]c2ccccc12 | 2.26% (inactive)
45 | CC(=O)Nc1ccc(S(=O)(=O)Nc2ccc(-c3ccc4nnc(C)n4n3)cc2)cc1 | 1.24% (inactive)
46 | CCOC(=O)c1c(NC(=O)CCC(=O)NCc2ccco2)sc2c1CCCC2 | 9.97% (active)
47 | C/C(=C\c1ccco1)C1Nc2cccc3cccc(c23)N1 | 8.69% (active)
48 | CCOC(=O)CSc1nc2c(c(=O)n(C)c(=O)n2C)n1Cc1ccccc1F | 5.16% (inactive)

Row | Structure (SMILES) | inhibition
49 | O=C(Nc1nnc(SCc2ccc(Cl)cc2Cl)s1)C1COc2ccccc2O1 (stereo not given) | 4.44% (inactive)
50 | CCOc1ccc(C(=O)Nc2cccc(-c3ccc4nncn4n3)c2)cc1 | 3.23% (inactive)
51 | O=C(CSc1nc2ccccc2o1)N1c2ccccc2Sc2ccc(Cl)cc21 | 3.58% (inactive)
52 | O=C(NCc1ccc(Cl)cc1)NCc1ccc(Cl)cc1 | 2.41% (inactive)
53 | COc1ccc(S(=O)(=O)NCc2ccc(C(=O)N(C)Cc3ccco3)cc2)cc1 | 0.12% (inactive)
54 | O=C(Nc1ccn(Cc2ccccc2F)n1)c1ccc(COc2ccc(Cl)cc2Cl)o1 | 9.18% (active)
55 | Cc1cc(C)c(C#N)c(SCC(=O)NN2CC(=O)N(c3ccccc3F)CC2=O)n1 | 1.88% (inactive)
56 | O=C(OCC(=O)c1cccs1)C1=COCCO1 | 0.33% (inactive)
57 | CCNC(=S)N1CCC(c2nc3cc(C)c(C)cc3[nH]2)CC1 | -0.13% (inactive)
58 | C=CCn1c(SCC(=O)CC(=O)OCC)nc2cc(C(=O)N3CCC(C(N)=O)CC3)ccc2c1=O | 2.99% (inactive)
59 | O=C(Nc1ccn(Cc2ccccc2)n1)c1cccc(F)c1 | 0% (inactive)
60 | COc1ccc(S(=O)(=O)Nc2cccnc2)c(Cl)c1Cl | 2.49% (inactive)
61 | CN(C)S(=O)(=O)c1cccc(NC(=O)COC(=O)c2cc(=O)[nH]c(=O)[nH]2)c1 | 0.97% (inactive)
62 | CC(C)Oc1ccccc1C(=O)NC(CO)C(=O)O (stereo not given) | 1.42% (inactive)
63 | COCc1c(C(=O)OCc2c(C)noc2C)oc2ccccc12 | 0.88% (inactive)
64 | COc1ccc(OC)c(-n2c(=S)[nH]c3cc(C(=O)N4CCCCC4)ccc3c2=O)c1 | 8.46% (active)
65 | COc1ccc(NC(=O)COC(=O)c2ccc(NS(=O)(=O)/C=C/c3ccccc3)cc2)cc1 | 4.45% (inactive)
66 | COc1cc(/C=N/NC(=S)Nc2cccnc2)cc(OC)c1O | 0.73% (inactive)
67 | CCC(=O)Nc1c(S(=O)(=O)c2ccccc2)c2nc3ccccc3nc2n1Cc1ccccc1 | 2.78% (inactive)
68 | CCn1cc(C(=O)N/N=C(/C)c2ccc(F)cc2)c(=O)c2cc(F)c(N3CCCC3)cc21 | 0.79% (inactive)
69 | O=C1/C(=C/c2ccc3c(c2)OCO3)CCC/C1=C\c1ccc2c(c1)OCO2 | 11.6% (active)
70 | Cc1cc(NS(=O)(=O)c2ccccc2)no1 | 1.83% (inactive)
71 | COc1cccc(NC(=O)CC2C(=O)NCCN2C(=S)Nc2ccc(F)cc2)c1 (stereo not given) | 4.21% (inactive)
72 | COc1ccc(C)cc1NC(=O)C(Sc1ccccc1)c1ccccc1 (stereo not given) | 12% (active)

Row | Structure (SMILES) | inhibition
73 | Cc1ccccc1Nc1nc(N)nc(CSc2ccccc2)n1 | -0.26% (inactive)
74 | N/C(=N\OC(=O)COc1ccc([N+](=O)[O-])cc1)c1ccc(Br)cc1 | 2.29% (inactive)
75 | Cc1noc(NS(=O)(=O)c2ccc(NC(=O)C34CCC(CC3)C4)cc2)c1C | 2.19% (inactive)
76 | CN1CCN(S(=O)(=O)c2cccc(C(=O)N3CCc4ccccc43)c2)CC1 | 1.24% (inactive)
77 | N#C/C(=C(/O)COc1cccc2ccccc12)c1nc2ccccc2[nH]1 | 2.62% (inactive)
78 | COc1ccc(-c2nc3cc([N+](=O)[O-])ccc3o2)cc1OC | 1.49% (inactive)
79 | Cc1ncoc1C(=O)N1CCCC(C(=O)c2ccc3c4c(cccc24)CC3)C1 (stereo not given) | 1.14% (inactive)
80 | CCc1ccc2nc3sc(C(=O)Nc4nnc(CC)s4)c(N)c3cc2c1 | 8.98% (active)
81 | CC1=C/C(=N\S(=O)(=O)c2ccccc2)C(C(C)C)=CC1=O | 3.57% (inactive)
82 | C=CCOC(=O)C1=C(C)N=C2SCCC(=O)N2C1/C=C/c1ccccc1OC (stereo not given) | 1.62% (inactive)
83 | CCC(C(=O)Nc1ccc(C(C)C)cc1)c1ccccc1 (stereo not given) | 3.4% (inactive)
84 | CCOc1cc(/C=N/O)cc(Br)c1OC | 0.34% (inactive)
85 | Cc1ccccc1CSCCNC(=O)c1ccc(Cl)c(S(=O)(=O)N2CCOCC2)c1 | 7.41% (inactive)
86 | Cc1ccc(C(=O)/C=C/Nc2ccc(S(=O)(=O)Nc3onc(C)c3C)cc2)cc1 | 11% (active)
87 | COc1ccc(CCN2C(=O)c3[nH]nc(-c4ccccc4O)c3C2c2ccc(C)cc2)cc1OC (stereo not given) | 1.8% (inactive)
88 | CCOC(=O)/C(N=Nc1cc(C(=O)O)cc(C(=O)O)c1)=C(\O)CCl | 0% (inactive)
89 | Cc1cccc(C(=O)c2cccc(C)c2)c1 | 1.11% (inactive)
90 | CCn1c(COc2ccccc2)nnc1SCC(=O)NCc1ccco1 | 0.66% (inactive)
91 | CCC(=O)Nc1sc(C(=O)Nc2ccccc2)c(C)c1C(=O)OC | -0.53% (inactive)
92 | COC(=O)c1sccc1NC(=O)c1csc2c1CCCC2 | 12% (active)
93 | COC(=O)c1cc2occc2n1Cc1nc(-c2ccccc2C)oc1C | 10.4% (active)
94 | COc1ccc(NC(=O)C2CCCN(S(=O)(=O)c3cccc4cccnc34)C2)cc1 (stereo not given) | 9.02% (active)
95 | COc1ccc(NC(=O)C2CCCN(S(=O)(=O)c3cccc4cccnc34)C2)cc1OC (stereo not given) | -0.46% (inactive)
